Sm TGR block: inhibitors of Schistosoma mansoni thioredoxin glutathione reductase | Q962Y6 | purified TGR, DTNB reduction, TNB absorbance 405 nm | Potency, µM (top dose mostly 114 µM), for the others: at the highest dose activity change, negative = inhibition, hits mostly inhibitors | 3% of 360,000 active; note: % is set by controls: 0 for no effect and ±100 for the full control effect; nearly all actives have a fitted effect of over 60% in size
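First, TGR (20 nM dispensed) and NADPH were mixed with compound. Second, a 15 min room-temperature incubation followed. Third, further NADPH and then DTNB were added to start the reaction. Finally, TNB absorbance was monitored kinetically.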
AmpC inh no detg: AmpC beta-lactamase inhibition without detergent; AmpC nitrocefin hydrolysis, absorbance 480 nm, 0.0001% Triton; Potency, µM (highest dose often 57.1 µM), for inactives: at the highest dose activity change, negative = inhibition, most hits filed as inhibitors; AID 485341; 0.52% of 330,000 active; P00811;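 note: plate controls were no compound for no effect and no enzyme for full effect; nearly all actives have a fitted effect of over 20% in size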
Target sequence (P00811 whole entry, looked up): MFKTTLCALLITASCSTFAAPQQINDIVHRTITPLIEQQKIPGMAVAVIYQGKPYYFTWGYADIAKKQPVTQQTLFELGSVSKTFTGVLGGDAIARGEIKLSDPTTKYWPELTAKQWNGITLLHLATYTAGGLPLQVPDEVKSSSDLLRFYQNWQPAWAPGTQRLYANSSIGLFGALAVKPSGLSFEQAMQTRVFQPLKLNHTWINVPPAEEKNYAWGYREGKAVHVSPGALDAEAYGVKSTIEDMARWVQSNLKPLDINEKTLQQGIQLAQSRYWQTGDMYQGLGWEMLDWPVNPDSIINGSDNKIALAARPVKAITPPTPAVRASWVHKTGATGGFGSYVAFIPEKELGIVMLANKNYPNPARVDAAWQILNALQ
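20 mM phosphate pH 7.0 + 0.01% (detergent screen) or 0.0001% Triton X-100; 5.3 nM AmpC reagent; cpd preinc 15 min RT; nitrocefin (800 uM stock) to start; A480 q20 s × 4 min; Activity was normalised to no-enzyme and no-compound control wells.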
Tb PYK inh: blocks Trypanosoma brucei pyruvate kinase | TbPYK enzyme, Kinase-Glo Plus ATP luminescence, 45 min | Q57TT1 | Potency, µM (top dose mostly 76.8 µM), without a hit: at the top dose activity, negative = inhibition, usual class: inhibitors | 0.12% of 410,000 active | AID 624173; note: % is set by controls: 0 for no effect and ±100 for the full control effect; nearly all actives have a fitted effect of over 50% in size
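Readout: single end-point luminescence (Kinase-Glo Plus, 10 min). Reaction conditions were TbPYK/substrate plus 130 uM ADP, 45 min at RT, pH 7.2 TEA buffer. No-enzyme wells served as controls, and data were normalized before concentration-response fitting.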
AmpC inh detg: blocks E. coli AmpC beta-lactamase in detergent assay | P00811 | AmpC hydrolysis of nitrocefin, absorbance 480 nm, 0.01% Triton | Potency, µM (doses to about 114 µM), without a hit: at the top dose activity change, negative = inhibition, actives largely listed as inhibitors | 0.041% of 370,000 active | AID 485294;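 note: 0% = no-compound wells and -100% = no-enzyme wells; nearly all actives have a fitted effect of over 25% in size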
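20 mM phosphate pH 7.0 + 0.01% (detergent screen) or 0.0001% Triton X-100; 5.3 nM AmpC reagent; cpd preinc 15 min RT; nitrocefin (800 uM stock) to start; A480 q20 s × 4 min; Activity was normalised to no-enzyme and no-compound control wells.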
SARS PLP yeast: SARS-CoV PLP inhibition in yeast; S. cerevisiae expressing SARS-CoV PLpro, growth rescue; Potency, µM (top dose mostly 32.9 µM), for the others: at the highest dose activity, positive = growth rescue, most hits filed as activators; 0.19% of 330,000 active; calls by dose curve; note: 0% is about no effect; nearly all actives have a fitted effect of over 55% in size
RE007 growth inh: less growth of the S. pombe RE007 Vpr strain. S. pombe RE007 Vpr strain, BacTiter-Glo ATP luminescence, 24 h. Potency, µM (titrated, usually from 92.2 µM), for the others: top-dose activity change, negative = less growth, usual class: inhibitors. 0.21% of 360,000 active. AID 651644; active = well fitted falling curve with a large enough effect; inconclusive = small, poorly fitted or top-dose-only effect; inactive = no such curve, though single readings can be large or run the other way; note: % is set by controls: 0 for no effect and ±100 for the full control effect; nearly all actives have a fitted effect of over 50% in size
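Fission yeast strain RE007, carrying one chromosomally integrated HIV-1 vpr copy, was seeded at OD 0.01 in PMG+AL medium with 23 nL pinned compound. After 24 h at 30 °C and 99% humidity, viability was read by BacTiter-Glo luminescence.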
The depositor's hits bear a star; ? = inconclusive; . = not tested or not shown; [ ] = another dose, or the depositor's remark. Compounds with a hit are over-represented: about 3.3% of the library has one in this group of screens. Unless noted, calls come from the whole dose curve; as a rule, active = well fitted curve in the direction sought with a large enough effect; inconclusive = small, poorly fitted or top-dose-only effect, or another doubt; inactive = no such curve, though single readings can be large; an effect the other way counts as inactive or inconclusive. Potency is the fitted concentration of half-maximal effect.

SMILES | Sm TGR block | AmpC inh no detg | Tb PYK inh | AmpC inh detg | SARS PLP yeast | RE007 growth inh
S=c1[nH]nc(-c2cccnc2)n1/N=C/C=C/c1ccco1 | . | -15% | ? | -7% | 1% | 0%
CCCCn1c(N)c(N(CC)C(=O)CSCc2c(C)noc2C)c(=O)[nH]c1=O | -9% | -15% | 0% | ? | -1% | -12%
O=C1C(=Cc2ccccc2Cl)CCc2ccccc21 | . | . | 32µM* | . | . | 1%[18.4 µM]
C=CCN(CC=C)S(=O)(=O)c1ccc(NC(=S)NC(=O)c2ccco2)cc1 | ? | 35µM* | -10% | -13% | -4% | -4%
N#CC(C#N)=C1C(=O)N(CCN2CCOCC2)c2ccccc21 | 3.5µM* | 2% | -5% | -4% | 2% | 59%
CCN(CC)CCNC(=O)c1ccc(-c2nc(CS(=O)(=O)c3ccc(C)cc3)c(C)o2)cc1 | 1% | . | 1% | -3% | . | .
CCOC(=O)c1[nH]c2c(c1C)C(=O)CC(c1ccco1)C2 (stereo not given) | 40µM* | -30% | -4% | ? | -7% | -9%
COc1cc2cccc(OC)c(=O)c2c(O)c1OC | -10% | -10% | 3% | ? | -1% | -14%
CSc1ccc(-c2ccco2)nn1 | 10µM* | -19% | -14% | 5% | -1% | -16%
O=C(NCc1ccccc1)C1=C[C@@H](C2CC2)C[C@@H](OCCCCO)O1 | -15% | 4% | -5% | 3% | 0% | -16%
O=C(Nc1nnc(S(=O)(=O)N2CCCc3ccccc32)s1)c1ccccc1Br | 1% | . | -5% | 16% | . | .
COc1ccc(N(C(=O)/C=C\C(=O)Nc2ccc(Cl)cc2)C(C(=O)NCc2ccco2)c2ccc(C)cc2)cc1 (stereo not given) | 7.9µM* | . | -6% | -5% | . | .
CCc1cc2c(=O)n(Cc3ccco3)c(SCc3c(C)noc3C)nc2s1 | 11µM* | -11% | -6% | ? | -10% | -5%
CN(CC(=O)Nc1ccc(Cl)c(C(F)(F)F)c1)C(=O)c1cn2ccccc2n1 | 1% | 35µM* | -1% | -6% | -20% | 30%
CCOC(=O)Cn1c(=O)n(CC2CCCO2)c2nc(-c3ccccc3OC)nc(C(N)=O)c21 (stereo not given) | -4% | . | 0% | 1% | . | .
OCc1ccnc2c(O)cccc12 | 14µM* | 2% | 0% | -13% | 13% | 4%
CCOC(=O)c1ccc(NC(=O)c2ccc(NS(C)(=O)=O)cc2)cc1 | 6% | -42% | 0% | ? | -2% | -16%
COC(=O)c1ccc(-n2c(C)cc(C(=O)CCl)c2C)cc1 | 4.5µM* | -21% | -1% | -1% | -4% | 25µM*
COc1ccccc1NC(=O)NCc1ccc(C)n1C | 40µM* | 11% | 2% | -9% | 2% | -6%
Cc1ccc(-c2ccc(CCC(=O)O)n2-c2cccc(C(=O)O)c2)cc1 | 13µM* | -13% | -10% | -7% | 1% | 5%
COC(=O)c1ccc2[nH]c(C3(O)CCCCC3)c(C)c2c1 | . | -20% | 3% | . | -11% | -1%
NS(=O)(=O)c1ccc(-c2ccc(C=C3C(=O)c4ccccc4C3=O)o2)cc1 | -18% | -10% | -3% | ? | -9% | -7%
COc1ccccc1/C=C/C(=O)c1c2c(c(C)[nH]c1=O)CCCC2 | 45µM* | -19% | -17% | -7% | 3% | 9%
O=C1CN(C(=O)c2c(F)cccc2Cl)C(c2ccc(F)cc2)c2cc(Br)ccc2N1 (stereo not given) | 5% | . | 11% | 9% | . | .
COc1ccc(S(=O)(=O)N2N=C(c3cccc(NS(C)(=O)=O)c3)CC2c2ccco2)cc1 (stereo not given) | 22µM* | -36% | -19% | -2% | 3% | 3%
SMILES | Sm TGR block | AmpC inh no detg | Tb PYK inh | AmpC inh detg | SARS PLP yeast | RE007 growth inh
Cc1ccc(Nc2nc(N)nc(CN3CCCCCC3)n2)cc1 | 40µM* | -15% | 4% | ? | 3% | -14%
CN1C(=O)N(C)C(=O)C2(Cc3cc(NC(=O)c4ccc(F)cc4)ccc3N3CCCC32)C1=O (stereo not given) | 40µM* | 136% | -21% | -2% | 0% | -10%
CC1=C(C(=O)OCc2ccc(C)cc2)C(c2ccccc2C(F)(F)F)CC(=O)N1 (stereo not given) | 6% | . | 4% | -6% | . | .
CCN(CC)S(=O)(=O)c1ccc(C)c(NC(=O)CNc2cccc(S(=O)(=O)N3CCCC3)c2)c1 | 1% | -28% | 0% | 0% | 2% | 1%
CCc1cc(=O)oc2c(CN3CCN(C)CC3)c(O)ccc12 | 6% | -11% | -2% | 1% | -2% | 5%
CN(Cc1ncc[nH]1)C(=O)CC1C(=O)NCCN1Cc1c(F)cccc1Cl (stereo not given) | -5% | -6% | 1% | -3% | -1% | -16%
COc1cccc(C(=O)Nc2ccc(C(=O)OCc3cc(=O)n4nc(C5CC5)sc4n3)cc2)c1 | -4% | . | 2% | 9% | . | .
CC1=CC(c2ccccc2)n2nc(NS(=O)(=O)c3ccc(C)cc3)nc2N1 (stereo not given) | 35µM* | 0% | 0% | -1% | 3% | -6%
COc1ccc(-c2nc(S(=O)(=O)c3ccc(C)cc3)c(N3CCCC3)o2)cc1 | 2µM* | -5% | 31% | ? | -3% | -1%
Cc1ccc(-n2c(CCC(=O)O)ccc2-c2cccs2)cc1Cl | 7.9µM* | . | -23% | 3% | . | .
O=C(Nc1ccc2oc(=O)ccc2c1)c1ccc(-c2ccc(Cl)cc2)o1 | -21% | -11% | -13% | -10% | -6% | -11%
CCN(CC)CCn1c(SCC(=O)NCc2ccco2)nc2c(sc3ccccc32)c1=O | 32µM* | 6% | 6% | -5% | 0% | -5%
COc1ccc(OC)c(C2C(C(=O)c3ccco3)=C(O)C(=O)N2CCN2CCOCC2)c1 (stereo not given) | ? | -5% | . | 2% | -1% | .
CNC(=O)C1CC(=O)N(c2ccc(F)c(Cl)c2)C1 (stereo not given) | 11% | -12% | 0% | -1% | -1% | 12%
CN1c2ccccc2C(C)(C)C12CC(c1ccc(Cl)c(S(=O)(=O)N3CCCC3)c1)=NO2 (stereo not given) | -9% | -20% | . | -3% | 12% | .
COc1ccc(Cl)cc1S(=O)(=O)N1CCN(Cc2cccc(F)c2)CC1 | 9% | . | -1% | 11% | . | .
CCOC(=O)c1ccc(N2CSC3=C(C#N)C(c4ccc(OC)cc4OC)CC(=O)N3C2)cc1 (stereo not given) | ? | -32% | ? | ? | 11% | -15%
